# Experimental data reported in paper PMC12136788.
# Positions count from the first letter of the chain named. The full ranking holds about 24,000 sequences; the median of “enrichment r” is about 0.99, and the highest 2% start at about 3.7. The full list was thinned out, with the highest values kept by preference.
# T1: UNK ZnF1-3 (human, UniProt Q9C0B0 31-174)
# T1 sequence: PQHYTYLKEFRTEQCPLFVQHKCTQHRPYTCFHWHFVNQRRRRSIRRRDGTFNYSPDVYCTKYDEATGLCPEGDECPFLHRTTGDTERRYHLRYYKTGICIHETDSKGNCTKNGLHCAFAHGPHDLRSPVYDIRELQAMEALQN
# B1: chr14:103803487:103803488:+_ENSG00000100664_ENST00000558506|hu_hu|FALSE|FALSE (ssRNA)
# RNA: GGGAGUUCUACAGUCCGACGAUCGAGUUUAUGAUGUGUGUCAAGCAUGCCUCGAUAGCCACAGGCUUUACAAGAAUUACCUAUUGUUUGCUUCUUUGGAUUGACAUGCAAAUCUGUUUCAGGAUUCUCACAUUCAGGACAGAGCAACAGAGGAUUGAGCAUCA
# B2: chr11:68315578:68315579:+_ENSG00000110075_ENST00000393800|perfect_dup|motif|central (ssRNA)
# RNA: GGGAGUUCUACAGUCCGACGAUCUGGAGGUUCGAUACACGUCAGGAGCCUGAGCAACAAAUCCAUGAUAGCAGAAGUUCCGGUGUGCUUUAUAAUAAGGUCUACAAAAUCAUGCUUCUUCUUUAAGAAAUCCACAAUCUGUUCCAACAGAGGAUUGAGCAUCA
# B3: chr2:216981417:216981418:+_ENSG00000079246_ENST00000392132|hu_hu|hu_hu_hu_mus_True|28_68 (ssRNA)
# RNA: GGGAGUUCUACAGUCCGACGAUCCUGAUACUGGUCCUUGCCAGCAAGGGCAUUAUCAGUGCCAUCUGUACCAAACAGGACUAACGCAAUCUCAUCUUUGCUCUCCGCAAACACCUGUCGUUGGACAAACAUAGUCAUCACUUUCAACAGAGGAUUGAGCAUCA
# B4: chr1:112309342:112309343:+_ENSG00000064703_ENST00000369702|hu_hu|FALSE|FALSE (ssRNA)
# RNA: GGGAGUUCUACAGUCCGACGAUCUCUCCAGUACUCCUCAUAAUCCUGAUAGGUAUCAGAAAAACUCAGACGUAUUUCCCUAUGACAGUCAUACCAAUCAUCUUCCUGGGCUUCAGUCUGCAAUCUGAAGGAAGACCGCCUGGGCAACAGAGGAUUGAGCAUCA
# B5: chr2:158287933:158287934:+_ENSMUSG00000027652_ENSMUST00000141497|mus_hu|FALSE|FALSE (ssRNA)
# RNA: GGGAGUUCUACAGUCCGACGAUCAAGAGGUUGUUCCAGCAUUGCCAGGAUGACACUGUUAUCCAAGACAAAGUACCGGAAACUAUGCUUGUUUAUGGUUGGCAGCCUGGAGUAUUUAAUCAAAGUGGUCUCAUUCACAAGACUCAACAGAGGAUUGAGCAUCA
# B6: chr3:179287964:179287965:+_ENSG00000136518_ENST00000429709|hu_hu|hu_hu_hu_mus_True|28_28 (ssRNA)
# RNA: GGGAGUUCUACAGUCCGACGAUCCUUGAGUGGUGAGAUGGCCUCCAUGUUCUCCCUGGGCACGCGGAGGGCAUUGGUGUCUAUGUAGUAGGUGGGCCCGCCCUGCUUGCCUUUAUCACCAUCAAUCUCCAUCAUUGUACUUCCCAACAGAGGAUUGAGCAUCA
# B7: chr4:131761308:131761309:-_ENSMUSG00000040025_ENSMUST00000102570|mus_mus|FALSE|FALSE (ssRNA)
# RNA: GGGAGUUCUACAGUCCGACGAUCGCUGACUGUCCAUCAAUCAUGGCUCCACCUAAGGAGCUGGGUGCAUAAGCGUAAUUGCUACUAUAUCCAGAGCUUUGAGUAGACUGUCCCUGAGAACUGUUAUUUCCCCAUGCUGAGAAGCAACAGAGGAUUGAGCAUCA
# B8: chr11:87793471:87793472:-_ENSMUSG00000020483_ENSMUST00000020775|mus_mus|mus_mus_mus_hu_False|8_78 (ssRNA)
# RNA: GGGAGUUCUACAGUCCGACGAUCUGGACUUGAAAAUAAAAGAAUAAGCUGGAUCCCCCCACCCCUUACAUUGUCAACCCUACACGAGAGUUUUGAAGGCGACUCAUGAAAAUCAGCAGCUCAAACGAAUGACAACCCCCCACCCAACAGAGGAUUGAGCAUCA
# B9: chr11:87793471:87793472:-_ENSMUSG00000020483_ENSMUST00000020775|mus_mus|mus_mus_mus_hu_False|8_98 (ssRNA)
# RNA: B8 RNA with G41A, U44A, A45U, C59A, A60C, U65C, U66C
# B10: chr11:87793471:87793472:-_ENSMUSG00000020483_ENSMUST00000020775|mus_mus|mus_mus_mus_hu_False|8_68 (ssRNA)
# RNA: B8 RNA with C59A, A60C, U65C, U66C, U70G
# B11: chr7:56127975:56127976:+_ENSG00000146731_ENST00000540286|hu_mus|FALSE|FALSE (ssRNA)
# RNA: GGGAGUUCUACAGUCCGACGAUCUGGUCCUUUAACCAGUAAAGUGACAGAACGGGGAUUGUUACACUUCUCAAUAAAGGUGAACUUCUCCUCACCCAGUGUAUACUCAUAGACAAGCUCUGCAUGUCCCAAACAGUCAGGAUUCAACAGAGGAUUGAGCAUCA
# B12: chr13:100193624:100193625:-_ENSMUSG00000052727_ENSMUST00000064762|mus_mus|FALSE|FALSE (ssRNA)
# RNA: GGGAGUUCUACAGUCCGACGAUCAAACCCUCAGAGUAAAAGAGCAGUGCGAAACAUACGCUUUACAGACGAAAAUAAACUAAAAUGUAAAUUUUGAAAUAAAUAACUAACAUAGAAAAUAAAAUGAGGUCAUUGUUCACUACCCAACAGAGGAUUGAGCAUCA
# B13: chr16:94651144:94651145:+_ENSMUSG00000040785_ENSMUST00000117648|mus_hu|mus_mus_mus_hu_True|18_58 (ssRNA)
# RNA: GGGAGUUCUACAGUCCGACGAUCAUUUUCUUGAAUCAAGUGGCGAAUAACAUAGUCCACUGCUUCAUUUAGAAAAUUUUUGCUAGAAAAACAGGUUGUAUAGUCUUCUGUGCUCAAAACCUUCCAAGAAAGCAAUUCUUUGAGCAACAGAGGAUUGAGCAUCA
# B14: chr13:100193624:100193625:-_ENSMUSG00000052727_ENSMUST00000064762|mus_mus|motif|central (ssRNA)
# RNA: B12 RNA with U80G, A81G
# B15: chr13:100201144:100201145:-_ENSMUSG00000052727_ENSMUST00000064762|mus_hu|FALSE|FALSE (ssRNA)
# RNA: GGGAGUUCUACAGUCCGACGAUCCUCCUCCAUAGGUGGUAUCUUAUGUGAUAAACUGGAGUCCUGCAUGUCAGAAGGACUGUAGUCCACUUCAGUUGGCCCAUUUUCAGUGAUGUGAAGCACGCCUGCACCCACUGUAGGGUGCAACAGAGGAUUGAGCAUCA
# B16: 95238312_95238432_61_3pUTR_ENSMUSG00000015522_ENSMUST00000090804|mouse|control|control (ssRNA)
# RNA: GGGAGUUCUACAGUCCGACGAUCACCCUCGGUGGGAGGGGCAGCCGCCACCGAGCUGGGGGAGGGGAGGGAAGAGCCACUCCGCAGAUUAGGCACCUUACCGCCGCCACCGCUACCGCGGAAUCCAAGAUGGCGGACGCCCACCAACAGAGGAUUGAGCAUCA
# B17: chr6:114274515:114274516:-_ENSG00000196591_ENST00000368632|hu_mus|motif|central (ssRNA)
# RNA: GGGAGUUCUACAGUCCGACGAUCCAUCACGCGAUCUGUUGUAUAAAAAGCUUCCUCAACACCAUCACCAUGGUGGAUGUCGGUGUCAAUAUAUAAGACUCUCUGAUGAUACUUAAGUAAUUCGAGGAUGGCAAGCACAAUAUCCAACAGAGGAUUGAGCAUCA
# Biological target: T1, UNK ZnF1-3
# Assay: nsRBNS (natural sequence RNA bind-n-seq); RBNS binding buffer (assumed for nsRBNS): 25 mM Tris pH 7.5, 150 mM KCl, 3 mM MgCl2, 0.01% Triton X-100, 500 ug/ml BSA, 20 U/ml SUPERase-In, 4 C; UNK is unkempt and MSI1 is Musashi-1; names of the RNAs are library labels; protein concentration not given here; high values mean tight binding
row,Binder,binding signal [enrichment R]
1,B1,1.32
2,B2,1.87
3,B3,0.739
4,B4,0.941
5,B5,0.695
6,B6,0.667
7,B7,1.1
8,B8,1.99
9,B9,4.4
10,B10,2.23
11,B11,0.526
12,B12,9.34
13,B13,0.507
14,B14,4.16
15,B15,0.585
16,B16,0.955
17,B17,1.5
